Holding throughout (assay): DAPPL (digital affinity profiling via proximity ligation, sequencing); 10 mM Tris-HCl pH 7.5, 50 mM NaCl, 1 mM DTT, 4% glycerol, room temperature, 30 min; GST-TFs on glutathione beads, 16-mer random dsDNA library, 0.1% formaldehyde crosslink after washing; high values mean tight binding
Test [1] concerns the target T1, FEV (Homo sapiens, UniProt Q99581 1-238).
T1 sequence: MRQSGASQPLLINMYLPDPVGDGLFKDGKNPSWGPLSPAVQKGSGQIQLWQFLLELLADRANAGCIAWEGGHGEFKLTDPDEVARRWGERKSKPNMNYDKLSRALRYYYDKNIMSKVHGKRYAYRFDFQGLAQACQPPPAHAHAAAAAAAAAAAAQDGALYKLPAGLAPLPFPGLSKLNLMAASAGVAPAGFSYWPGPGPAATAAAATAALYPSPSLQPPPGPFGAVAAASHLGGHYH
To be noted: protein: recombinant; tags: N-terminal GST; dsDNA, one strand shown. The gist of the method: (§1)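 Human transcription factors carrying a GST fusion were produced in yeast, bound to glutathione beads, tagged with DNA barcodes and pooled together with a tag-only sample. Each pool was held with 200 nmole of a random double-stranded 16-mer DNA library in Tris/NaCl/DTT/glycerol buffer for 30 min at room temperature, then washed, crosslinked in 0.1% formaldehyde, proximity-ligated with BsaI/T4 ligase (1 h, 37 °C), PCR-amplified and sequenced on an Illumina NextSeq500. Binding signal is the read frequency of each hexamer for a given factor divided by its frequency in the tag-only sample.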

Test [2] deals with ETV5 (Homo sapiens, UniProt P41161 1-510). Conditions: protein: recombinant; tags: N-terminal GST; dsDNA, one strand shown. Put shortly:
as §1

The target in test [3] is HSF1 (Homo sapiens, UniProt Q00613 1-529). To be noted: protein: recombinant; tags: N-terminal GST; chain copies: 3; dsDNA, one strand shown. Put shortly: as §1
Chain of HSF1 (Q00613 whole entry): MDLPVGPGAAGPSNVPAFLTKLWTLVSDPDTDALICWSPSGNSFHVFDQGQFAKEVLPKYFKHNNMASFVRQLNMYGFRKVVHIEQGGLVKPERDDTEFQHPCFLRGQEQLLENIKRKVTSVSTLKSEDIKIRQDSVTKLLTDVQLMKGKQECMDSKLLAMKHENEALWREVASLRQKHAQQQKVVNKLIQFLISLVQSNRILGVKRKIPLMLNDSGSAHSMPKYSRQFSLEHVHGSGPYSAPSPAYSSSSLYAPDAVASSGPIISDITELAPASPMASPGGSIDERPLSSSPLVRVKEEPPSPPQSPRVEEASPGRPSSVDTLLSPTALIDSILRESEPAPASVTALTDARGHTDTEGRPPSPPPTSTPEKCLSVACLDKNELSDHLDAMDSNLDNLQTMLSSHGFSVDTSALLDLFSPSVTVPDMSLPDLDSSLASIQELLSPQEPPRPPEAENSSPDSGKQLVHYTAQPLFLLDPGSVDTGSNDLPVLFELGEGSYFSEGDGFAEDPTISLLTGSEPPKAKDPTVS
The target in test [4] is T2, SPIC (Homo sapiens, UniProt Q8N5J4 1-248).
T2 sequence: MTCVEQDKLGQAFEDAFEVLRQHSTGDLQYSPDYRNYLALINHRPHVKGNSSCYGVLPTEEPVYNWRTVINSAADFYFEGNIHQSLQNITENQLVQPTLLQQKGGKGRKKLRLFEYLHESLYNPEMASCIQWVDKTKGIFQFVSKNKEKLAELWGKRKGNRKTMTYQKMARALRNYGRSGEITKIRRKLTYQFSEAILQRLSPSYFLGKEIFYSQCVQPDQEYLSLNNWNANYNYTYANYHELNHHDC
Conditions: protein: recombinant; tags: N-terminal GST; dsDNA, one strand shown. The gist of the method: as §1

In test [5] the target is ELF4 (Homo sapiens, UniProt Q99607 1-663). To be noted: protein: recombinant; tags: N-terminal GST; dsDNA, one strand shown. The gist of the method: as §1
Chain of ELF4 (Q99607 whole entry): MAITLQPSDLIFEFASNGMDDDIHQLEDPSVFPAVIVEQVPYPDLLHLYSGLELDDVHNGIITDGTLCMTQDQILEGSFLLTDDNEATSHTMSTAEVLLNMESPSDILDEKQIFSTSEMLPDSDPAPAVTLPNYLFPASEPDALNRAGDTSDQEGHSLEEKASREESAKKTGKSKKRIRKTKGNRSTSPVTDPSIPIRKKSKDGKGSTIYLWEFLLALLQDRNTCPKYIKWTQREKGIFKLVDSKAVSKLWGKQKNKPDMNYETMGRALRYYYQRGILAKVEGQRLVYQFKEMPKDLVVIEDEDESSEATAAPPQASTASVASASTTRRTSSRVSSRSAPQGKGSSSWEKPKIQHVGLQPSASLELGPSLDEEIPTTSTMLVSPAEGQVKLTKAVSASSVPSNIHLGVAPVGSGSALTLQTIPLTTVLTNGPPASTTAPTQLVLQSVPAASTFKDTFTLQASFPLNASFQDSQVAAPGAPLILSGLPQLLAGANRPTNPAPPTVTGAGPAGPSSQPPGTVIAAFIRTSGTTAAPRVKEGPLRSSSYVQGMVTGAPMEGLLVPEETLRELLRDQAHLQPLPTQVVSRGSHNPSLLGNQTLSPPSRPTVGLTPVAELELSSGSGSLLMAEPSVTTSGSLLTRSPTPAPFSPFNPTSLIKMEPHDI
Test [6] has as its target T3, ELK4 (Homo sapiens, UniProt P28324-2 1-405).
T3 sequence: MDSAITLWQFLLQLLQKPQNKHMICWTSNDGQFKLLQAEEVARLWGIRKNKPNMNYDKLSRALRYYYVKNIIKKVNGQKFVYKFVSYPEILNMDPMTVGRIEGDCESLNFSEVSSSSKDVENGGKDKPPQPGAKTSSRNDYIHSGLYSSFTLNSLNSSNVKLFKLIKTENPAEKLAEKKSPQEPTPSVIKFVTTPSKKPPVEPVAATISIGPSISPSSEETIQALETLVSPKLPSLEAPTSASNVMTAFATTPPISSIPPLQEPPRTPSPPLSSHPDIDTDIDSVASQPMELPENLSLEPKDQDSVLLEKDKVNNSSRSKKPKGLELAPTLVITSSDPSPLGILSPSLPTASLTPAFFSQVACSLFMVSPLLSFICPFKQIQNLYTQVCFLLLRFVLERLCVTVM
Conditions: protein: recombinant; tags: N-terminal GST; dsDNA, one strand shown. The gist of the method:
as §1

Test [7] addresses T4, ETV2 (Homo sapiens, UniProt O00321 1-342).
T4 sequence: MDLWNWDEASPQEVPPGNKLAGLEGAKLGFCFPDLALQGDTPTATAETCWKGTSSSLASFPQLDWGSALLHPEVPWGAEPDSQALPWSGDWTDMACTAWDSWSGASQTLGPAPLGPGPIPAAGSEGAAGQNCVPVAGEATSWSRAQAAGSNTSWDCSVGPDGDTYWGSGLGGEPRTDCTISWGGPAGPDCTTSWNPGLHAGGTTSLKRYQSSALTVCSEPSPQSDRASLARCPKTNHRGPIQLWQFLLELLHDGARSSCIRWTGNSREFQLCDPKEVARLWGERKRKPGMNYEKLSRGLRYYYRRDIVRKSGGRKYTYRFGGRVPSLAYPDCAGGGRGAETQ
To be noted: protein: recombinant; tags: N-terminal GST; dsDNA, one strand shown. Put shortly:
as §1

Test [8] has as its target T5, ELF3 (Homo sapiens, UniProt P78545 1-371).
T5 sequence: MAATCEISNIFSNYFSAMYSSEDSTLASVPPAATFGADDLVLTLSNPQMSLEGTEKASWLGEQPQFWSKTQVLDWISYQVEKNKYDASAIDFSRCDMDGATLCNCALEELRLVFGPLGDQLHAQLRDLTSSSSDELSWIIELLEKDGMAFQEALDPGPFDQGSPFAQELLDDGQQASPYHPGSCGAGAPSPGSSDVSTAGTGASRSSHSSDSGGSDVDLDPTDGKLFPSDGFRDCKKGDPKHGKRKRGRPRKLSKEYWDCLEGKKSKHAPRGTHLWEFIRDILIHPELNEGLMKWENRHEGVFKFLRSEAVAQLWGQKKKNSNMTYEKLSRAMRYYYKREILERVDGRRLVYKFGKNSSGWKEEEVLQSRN
Conditions: protein: recombinant; tags: N-terminal GST; dsDNA, one strand shown. The gist of the method:
as §1

Test [9] deals with CRX (Homo sapiens, UniProt O43186 1-299). Conditions: protein: recombinant; tags: N-terminal GST; dsDNA, one strand shown. Put shortly:
as §1

Test [10] addresses ETV1 (Homo sapiens, UniProt P50549 1-477). Conditions: protein: recombinant; tags: N-terminal GST; dsDNA, one strand shown. Put shortly:
as §1

The target in test [11] is T6, ERF (Homo sapiens, UniProt P50548 1-548).
T6 sequence: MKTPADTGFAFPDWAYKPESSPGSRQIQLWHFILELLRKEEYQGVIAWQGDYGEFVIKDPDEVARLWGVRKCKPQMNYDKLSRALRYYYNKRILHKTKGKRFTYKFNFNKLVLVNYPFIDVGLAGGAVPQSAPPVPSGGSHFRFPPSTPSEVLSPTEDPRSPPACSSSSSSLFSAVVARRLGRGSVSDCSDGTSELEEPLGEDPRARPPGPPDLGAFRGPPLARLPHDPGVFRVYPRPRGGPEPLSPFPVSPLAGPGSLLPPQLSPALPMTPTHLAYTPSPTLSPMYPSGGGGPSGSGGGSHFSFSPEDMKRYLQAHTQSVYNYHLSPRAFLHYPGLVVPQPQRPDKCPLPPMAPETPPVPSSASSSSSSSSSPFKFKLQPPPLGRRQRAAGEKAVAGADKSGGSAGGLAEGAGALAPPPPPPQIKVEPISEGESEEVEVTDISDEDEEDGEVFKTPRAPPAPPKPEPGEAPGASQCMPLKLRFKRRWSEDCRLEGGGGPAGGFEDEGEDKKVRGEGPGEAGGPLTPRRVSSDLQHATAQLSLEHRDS
Conditions: protein: recombinant; tags: N-terminal GST; dsDNA, one strand shown. The gist of the method: as §1

Test [12] concerns the target T7, ETV3L (Homo sapiens, UniProt Q6ZN32 1-361).
T7 sequence: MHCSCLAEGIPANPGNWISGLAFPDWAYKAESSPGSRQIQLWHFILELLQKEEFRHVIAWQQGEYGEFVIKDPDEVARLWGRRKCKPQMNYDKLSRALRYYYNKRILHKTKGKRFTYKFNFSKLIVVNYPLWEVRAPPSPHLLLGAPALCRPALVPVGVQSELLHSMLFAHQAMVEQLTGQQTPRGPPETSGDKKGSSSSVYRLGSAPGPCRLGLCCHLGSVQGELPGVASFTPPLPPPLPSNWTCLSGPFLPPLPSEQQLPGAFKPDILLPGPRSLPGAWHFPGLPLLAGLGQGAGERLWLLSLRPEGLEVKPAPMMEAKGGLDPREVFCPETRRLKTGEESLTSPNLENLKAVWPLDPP
To be noted: protein: recombinant; tags: N-terminal GST; dsDNA, one strand shown. The gist of the method: as §1

Test [13] deals with T8, ETS2 (Homo sapiens, UniProt P15036 1-469).
T8 sequence: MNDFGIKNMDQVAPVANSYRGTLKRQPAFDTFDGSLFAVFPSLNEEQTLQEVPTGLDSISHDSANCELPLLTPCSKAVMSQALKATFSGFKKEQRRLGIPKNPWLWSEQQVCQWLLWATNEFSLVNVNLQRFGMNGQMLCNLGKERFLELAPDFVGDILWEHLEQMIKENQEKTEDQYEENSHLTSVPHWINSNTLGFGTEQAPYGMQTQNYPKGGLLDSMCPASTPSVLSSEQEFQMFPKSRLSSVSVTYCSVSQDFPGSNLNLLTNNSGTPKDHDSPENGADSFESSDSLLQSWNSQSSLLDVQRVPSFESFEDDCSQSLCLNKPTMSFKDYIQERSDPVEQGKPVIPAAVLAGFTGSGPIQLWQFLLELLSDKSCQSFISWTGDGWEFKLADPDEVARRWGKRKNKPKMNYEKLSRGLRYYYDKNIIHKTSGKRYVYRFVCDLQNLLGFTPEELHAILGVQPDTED
Conditions: protein: recombinant; tags: N-terminal GST; dsDNA, one strand shown. Put shortly:
as §1

Test [14] deals with T9, SPDEF (Homo sapiens, UniProt O95238 1-335).
T9 sequence: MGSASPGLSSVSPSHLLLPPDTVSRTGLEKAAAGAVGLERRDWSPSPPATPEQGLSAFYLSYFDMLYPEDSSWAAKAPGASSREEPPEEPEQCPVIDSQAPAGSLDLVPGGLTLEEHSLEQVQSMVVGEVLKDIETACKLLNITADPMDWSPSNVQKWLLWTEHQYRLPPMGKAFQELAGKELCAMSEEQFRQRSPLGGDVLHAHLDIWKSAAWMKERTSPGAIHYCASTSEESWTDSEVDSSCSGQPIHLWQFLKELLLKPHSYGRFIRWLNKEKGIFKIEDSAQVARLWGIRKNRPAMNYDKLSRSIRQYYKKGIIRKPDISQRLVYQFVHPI
Conditions: protein: recombinant; tags: N-terminal GST; dsDNA, one strand shown. The gist of the method: as §1

Test [15] concerns the target T10, ETV7 (Homo sapiens, UniProt Q9Y603 1-341).
T10 sequence: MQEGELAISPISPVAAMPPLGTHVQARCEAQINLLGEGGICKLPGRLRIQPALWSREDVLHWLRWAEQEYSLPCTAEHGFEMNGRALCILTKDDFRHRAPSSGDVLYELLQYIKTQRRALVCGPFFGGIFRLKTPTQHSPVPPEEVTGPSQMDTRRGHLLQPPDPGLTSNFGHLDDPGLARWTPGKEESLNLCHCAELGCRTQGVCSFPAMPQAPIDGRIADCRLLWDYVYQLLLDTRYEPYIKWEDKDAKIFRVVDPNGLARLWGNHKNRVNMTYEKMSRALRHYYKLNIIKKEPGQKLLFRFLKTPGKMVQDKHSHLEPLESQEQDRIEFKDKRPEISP
To be noted: protein: recombinant; tags: N-terminal GST; dsDNA, one strand shown. The gist of the method:
as §1

Test [16] concerns the target T11, ELF5 (Homo sapiens, UniProt Q9UKW6-2 1-255).
T11 sequence: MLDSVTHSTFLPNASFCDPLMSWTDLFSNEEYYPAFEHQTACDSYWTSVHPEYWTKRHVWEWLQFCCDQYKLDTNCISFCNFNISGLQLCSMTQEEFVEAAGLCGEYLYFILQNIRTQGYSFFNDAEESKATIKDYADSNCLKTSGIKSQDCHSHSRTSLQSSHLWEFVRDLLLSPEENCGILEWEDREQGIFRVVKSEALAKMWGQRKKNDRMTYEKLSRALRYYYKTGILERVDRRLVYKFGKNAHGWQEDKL
Conditions: protein: recombinant; tags: N-terminal GST; dsDNA, one strand shown. The gist of the method: as §1

In test [17] the target is T12, ETV3 (Homo sapiens, UniProt P41162-2 1-143).
T12 sequence: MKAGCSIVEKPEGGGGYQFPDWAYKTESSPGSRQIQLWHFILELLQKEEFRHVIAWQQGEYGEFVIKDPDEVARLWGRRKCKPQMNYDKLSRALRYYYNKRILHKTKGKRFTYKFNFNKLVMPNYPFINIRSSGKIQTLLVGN
Conditions: protein: recombinant; tags: N-terminal GST; dsDNA, one strand shown. The gist of the method:
as §1

Test [18] deals with ETV6 (Homo sapiens, UniProt P41212 1-452). Conditions: protein: recombinant; tags: N-terminal GST; dsDNA, one strand shown. Put shortly: as §1
Chain of ETV6 (P41212 whole entry): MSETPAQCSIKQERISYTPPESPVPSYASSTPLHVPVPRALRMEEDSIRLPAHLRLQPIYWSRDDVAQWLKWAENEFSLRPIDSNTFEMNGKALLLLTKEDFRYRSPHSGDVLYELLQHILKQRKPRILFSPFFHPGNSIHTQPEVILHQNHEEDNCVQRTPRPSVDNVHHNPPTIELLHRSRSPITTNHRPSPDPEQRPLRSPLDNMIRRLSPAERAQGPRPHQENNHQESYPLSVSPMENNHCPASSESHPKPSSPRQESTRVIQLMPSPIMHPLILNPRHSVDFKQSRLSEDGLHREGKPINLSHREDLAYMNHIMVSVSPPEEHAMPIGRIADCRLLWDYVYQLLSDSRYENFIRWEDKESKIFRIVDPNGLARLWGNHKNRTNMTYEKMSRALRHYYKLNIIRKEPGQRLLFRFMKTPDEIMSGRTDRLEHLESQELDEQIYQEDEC

Chain of CRX (O43186 whole entry): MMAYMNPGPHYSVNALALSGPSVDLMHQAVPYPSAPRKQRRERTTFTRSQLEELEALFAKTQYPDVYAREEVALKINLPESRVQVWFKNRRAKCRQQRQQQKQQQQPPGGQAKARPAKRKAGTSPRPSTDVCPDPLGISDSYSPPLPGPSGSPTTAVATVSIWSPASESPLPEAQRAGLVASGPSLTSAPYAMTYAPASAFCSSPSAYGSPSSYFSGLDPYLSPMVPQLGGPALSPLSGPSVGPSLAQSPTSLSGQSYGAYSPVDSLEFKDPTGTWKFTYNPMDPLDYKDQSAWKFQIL
Chain of ETV5 (P41161 whole entry): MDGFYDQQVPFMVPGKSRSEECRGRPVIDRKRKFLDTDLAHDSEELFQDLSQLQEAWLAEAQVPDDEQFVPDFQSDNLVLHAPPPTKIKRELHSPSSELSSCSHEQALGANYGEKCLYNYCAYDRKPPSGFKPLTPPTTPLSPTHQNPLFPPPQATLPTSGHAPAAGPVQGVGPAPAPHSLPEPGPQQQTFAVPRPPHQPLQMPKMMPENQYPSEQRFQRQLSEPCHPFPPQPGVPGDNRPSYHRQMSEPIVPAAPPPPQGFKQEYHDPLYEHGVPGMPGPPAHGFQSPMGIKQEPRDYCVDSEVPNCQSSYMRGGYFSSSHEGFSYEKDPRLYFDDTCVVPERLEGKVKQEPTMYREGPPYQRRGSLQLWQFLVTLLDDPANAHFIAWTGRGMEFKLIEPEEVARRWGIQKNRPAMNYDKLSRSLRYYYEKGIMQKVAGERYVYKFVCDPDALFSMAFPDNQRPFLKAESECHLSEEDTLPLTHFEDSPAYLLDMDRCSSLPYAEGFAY
Chain of ETV1 (P50549 whole entry): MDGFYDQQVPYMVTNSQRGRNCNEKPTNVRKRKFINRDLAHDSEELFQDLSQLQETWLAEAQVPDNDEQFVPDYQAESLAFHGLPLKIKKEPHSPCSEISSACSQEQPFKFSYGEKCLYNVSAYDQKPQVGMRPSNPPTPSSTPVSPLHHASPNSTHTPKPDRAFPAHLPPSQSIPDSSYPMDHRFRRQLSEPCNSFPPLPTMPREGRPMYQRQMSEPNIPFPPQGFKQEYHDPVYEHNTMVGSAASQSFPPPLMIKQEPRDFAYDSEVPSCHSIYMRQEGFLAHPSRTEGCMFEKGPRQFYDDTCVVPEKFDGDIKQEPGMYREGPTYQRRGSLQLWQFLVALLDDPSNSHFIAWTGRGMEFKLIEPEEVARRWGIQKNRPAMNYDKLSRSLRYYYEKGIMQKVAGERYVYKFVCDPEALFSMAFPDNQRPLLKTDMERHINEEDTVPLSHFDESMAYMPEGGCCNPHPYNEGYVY

Take CTAACA: the binding signal was 1.2 fold enrichment (6-mer frequency, TF over GST control) in test [1]; 1.26 fold enrichment (6-mer frequency, TF over GST control) in test [2]; 1.08 fold enrichment (6-mer frequency, TF over GST control) in test [3]; 1.26 fold enrichment (6-mer frequency, TF over GST control) in test [4]; 1.2 fold enrichment (6-mer frequency, TF over GST control) in test [5]; 1.17 fold enrichment (6-mer frequency, TF over GST control) in [6]. Besides, the binding signal was 1.21 fold enrichment (6-mer frequency, TF over GST control) in [7]; 1.28 fold enrichment (6-mer frequency, TF over GST control) in test [8]; 1.2 fold enrichment (6-mer frequency, TF over GST control) in test [9]; 1.15 fold enrichment (6-mer frequency, TF over GST control) in test [10]; 1.29 fold enrichment (6-mer frequency, TF over GST control) in test [11]; 1.22 fold enrichment (6-mer frequency, TF over GST control) in test [12]. The binding signal is 1.21 fold enrichment (6-mer frequency, TF over GST control) in test [13]; 1.29 fold enrichment (6-mer frequency, TF over GST control) in test [14]; 1.16 fold enrichment (6-mer frequency, TF over GST control) in test [15]; 1.15 fold enrichment (6-mer frequency, TF over GST control) in test [16]; 1.14 fold enrichment (6-mer frequency, TF over GST control) in test [17]; 1.18 fold enrichment (6-mer frequency, TF over GST control) in [18].

These data come from paper PMC7862700, “An all-to-all approach to the identification of sequence-specific readers for epigenetic DNA modifications on cytosine”.
